Screens: PubChem, The Scripps Research Institute Molecular Screening Center
Sampled rows, rich in hits. Any-hit rate of the full collection: about 4.5%.
ssDAF12 agonist = S. stercoralis DAF-12 nuclear receptor activators, primary screen, cell-based, luminescence, HEK293, GRIP1 co-expression, lit1-tk-luc; Nuclear hormone receptor DAF-12 (Strongyloides stercoralis); HEK293 ssDAF-12/GRIP1 lit1-tk-luc reporter; % of 3 µM dafachronic acid response; activation, % at 6.8 µM; 370,000 compounds, 1% hits; AID 652126, 2013;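 active means activation above the mean over all tested compounds plus 3 SD, cut at about 0.9% in these data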
DAX1 inh-1 = DAX1 (NR0B1) inhibitors on StAR promoter, primary screen, cell-based, luminescence, SF-1 (NR5A1), full-length DAX-1; HEK293T StAR-luciferase reporter, SF-1/DAX-1 repression relief; inhibition, % at 6.8 µM; 370,000 compounds, 1.1% hits; AID 652010, 2013;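 active means inhibition above the mean over all tested compounds plus 3 SD, cut at about 3.6% in these data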;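 further: higher inhibition means more luminescence from relief of DAX-1 repression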
hcDAF-12 act = H. contortus DAF-12 nuclear receptor activators, primary screen, cell-based, luminescence, HEK293, lit1-tk-luc reporter | HEK293 hcDAF-12 lit1-tk-luc reporter; 0% DMSO, 100% Δ7-dafachronic acid | activation, % at 6.8 µM | 370,000 compounds, 1.4% hits | AID 652067, 2013;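 active means activation above the mean of all tested compounds plus 3 SD, cut at about 5.5% in these data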
hgDAF-12 ag = H. glycines DAF-12 receptor agonists, primary screen, cell-based, luminescence, HEK293, GAL4 fusion, UAS-luciferase. Nuclear hormone receptor DAF-12 (Heterodera glycines), GAL4 fusion. HEK293 GAL4-hgDAF12 UAS-luciferase reporter, agonist luminescence; normalized to butyrate control. activation, % at 6.8 µM. 370,000 compounds, 1.8% hits;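 active means activation above a cutoff set at the mean of all screened compounds plus 3 SD, cut at about 10% in these data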
GAA850 FXN act = FXN promoter activators, primary screen, cell-based, luciferase luminescence, HEK293 lucGAA850; activation, % at 6 µM; AID 540364, 2011; 360,000 compounds, 0.56% hits; HEK293 lucGAA850 FXN promoter luciferase reporter, 24 h; percent of 10 µM SAHA response;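 active means activation above the average of all compounds screened plus 3 SD, cutoff fixed separately per campaign, cut at about 7.5% in these data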
DAX1 inh-2 = DAX1 (NR0B1) inhibitors, primary screen, cell-based, HEK293, Gal4-DAX1, luciferase luminescence | Nuclear receptor subfamily 0 group B member 1 (Homo sapiens), P51843 | HEK293 Gal4-DAX1 luciferase reporter | 340,000 compounds, 0.99% hits | inhibition, % at 6.75 µM;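 active means inhibition above the mean over all tested compounds plus 3 SD, cut at about 4.2% in these data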;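 further: inhibition shows as a rise in luminescence from relieved DAX1 repression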
Target sequence (P51843 207-470 limits assumed): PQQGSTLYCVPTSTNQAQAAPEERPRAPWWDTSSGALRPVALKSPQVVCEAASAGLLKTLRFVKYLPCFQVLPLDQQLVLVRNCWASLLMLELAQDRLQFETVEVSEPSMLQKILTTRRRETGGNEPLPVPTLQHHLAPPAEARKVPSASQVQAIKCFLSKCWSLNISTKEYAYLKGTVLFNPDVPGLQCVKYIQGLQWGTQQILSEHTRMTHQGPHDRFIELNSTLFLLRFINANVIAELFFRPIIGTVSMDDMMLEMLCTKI
A number is an active result; – = inactive; · = no result shown.

SMILES	ssDAF12 agonist	DAX1 inh-1	hcDAF-12 act	hgDAF-12 ag	GAA850 FXN act	DAX1 inh-2
COc1ccc(CC(NC(C)=O)C(=O)NC2CCN(C(=O)C3CCCCC3)CC2)cc1OC (stereo not drawn)	–	–	–	–	–	–
O=C(C1CCN(c2nc(-c3ccc(Br)cc3)cs2)CC1)N1CCNCC1	–	·	–	–	·	·
Cc1cc(C(=O)COC(=O)c2ccc(Cl)c(S(N)(=O)=O)c2)c(C)n1CC1CCCO1 (stereo not drawn)	–	–	–	–	–	4.6
C=C(C)Cn1c(SCC(=O)N/N=C/c2c(O)ccc3ccccc23)nc2ccccc2c1=O	–	–	6.0	–	–	–
CC(=O)Nc1cc2c(cc1Cl)-c1ccc(F)cc1C2O (stereo not drawn)	1.5	–	–	–	–	–
CC(C)n1c(O)c(N=NC(=O)C2COc3ccccc3O2)c2ccccc21 (stereo not drawn)	1.1	–	–	–	–	–
COc1ccc(C(=O)O/N=C2\C(=O)N(C)c3ccccc32)cc1	–	–	–	–	–	–
Cn1c(-c2ccsc2)c(-c2cccs2)c2cc(-c3ccc4cc[nH]c4c3)ccc21	–	–	–	–	–	–
O=C(CN1CCOCC1)NNC(=S)Nc1ccccc1	–	–	–	–	–	6.1
Cc1cccc(C(=O)Nc2nc3ncccn3c2-c2ccc(F)c(F)c2)c1	–	–	–	–	·	·
COC(=O)c1cc(-c2ccc(OC)cc2)on1	–	–	–	–	–	–
C/C(=C\c1ccccc1)C(=O)Nc1cc(C)on1	–	–	–	11	–	–
COc1cc([N+](=O)[O-])ccc1NC(=S)Nc1cccc(C(=O)O)c1	–	–	7.0	–	–	–
CN(C)C(=O)c1ccc(-c2n[nH]c(=O)c3ccccc23)cc1	–	–	–	–	–	4.8
COC(=O)c1cccc(Cn2ccc3ccc(-c4ccc5ccn(Cc6cccc(C(=O)OC)c6)c5c4)cc32)c1	–	–	–	–	·	·
Cc1ccc(S(=O)(=O)N2CCN(C(=O)COC(=O)COc3ccc(Cl)cc3)CC2)c(C)c1	–	–	–	–	–	4.8
CCOC(=O)/C(C#N)=C/Nc1ccccc1OC(F)(F)F	1.5	–	–	–	–	·
O=C(NC1CCCCC1)c1ccccc1NC(=O)C1CC1	–	–	–	–	–	–
CCOc1ccc(N(CC(=O)Nc2ccc(C)c(C)c2)S(C)(=O)=O)cc1	–	–	–	–	–	8.9
Cc1ccc(C(=O)/C=C\Nc2ccc(C)c(C)c2)cc1	–	–	–	13	–	–
COC(=O)[C@]12C[C@H](CC(=O)N3CCN(C(=O)c4ccco4)CC3)C(=O)N(CCc3ccc(OC)c(OC)c3)C1=C[C@H](C(C)(C)C)O[C@@H]2C	–	–	–	–	·	·
CCc1nnc(NC(=O)c2sc3nc4c(cc3c2N)CCCCCC4)s1	–	–	–	–	–	–
CCOC(=O)N1CCN(C(=O)c2ccc(S(=O)(=O)Nc3ccc(C)cc3)cc2)CC1	–	–	–	–	–	–
CCc1ccc(/C(C)=N\Nc2ccc([N+](=O)[O-])cc2)cc1	–	–	–	–	–	4.3
COc1cc2ccccc2cc1C(=O)Nc1ccc(N2CCN(C)CC2)cc1	–	–	–	13	–	–
SMILES	ssDAF12 agonist	DAX1 inh-1	hcDAF-12 act	hgDAF-12 ag	GAA850 FXN act	DAX1 inh-2
O=C(Nc1nc(=O)c2ccccc2s1)c1ccc(Cl)cc1	–	–	–	–	–	–
O=C(N[C@H](C(=O)N1CCC[C@H]1C(=O)NCCc1ccccc1Cl)c1ccccc1)c1cccs1	–	–	–	–	·	·
Cc1cc(C)nc(S/C=C/C(=O)c2ccccc2F)n1	–	–	–	–	–	6.2
CCOc1cccc(C=NNC(=O)C(=O)Nc2cccc(C(F)(F)F)c2)c1O	–	–	–	–	·	·
Cc1cccc(C(=O)Nc2c(-c3ccccc3)nc3ncccn23)c1	–	–	–	–	·	·
O=C(O)c1cccc(N2C(=O)c3ccc(Oc4ccc(Cl)cc4)cc3C2=O)c1	–	–	–	–	–	4.6
CCCCCCOc1ccc(C(CC(N)=O)C(=O)O)cc1 (stereo not drawn)	–	–	–	–	–	4.4
COc1ccc2cc3c(N)nn(C(=O)Cc4c[nH]c5ccccc45)c3nc2c1	–	–	–	14	–	–
CCN(CC)C(=O)N1CCC(NC(=O)c2ccccc2)CC1	–	–	–	–	–	4.7
O=S1(=O)c2ccc(Br)cc2OCCC2CCCCN21 (stereo not drawn)	–	–	–	–	·	·
O=C(c1ccc(Cl)cc1Cl)N1CCc2ccccc21	–	–	–	–	–	–
CCCN(C)C1CN(Cc2cn(Cc3ccc(F)cc3)nn2)S(=O)(=O)C1 (stereo not drawn)	–	–	–	–	·	·
O=C(COC(=O)c1c[nH]c(=O)[nH]c1=O)Nc1ccccc1F	–	–	–	–	–	–
N#Cc1ccc(C(=O)N/N=C/c2cn(CC(=O)O)c3ccccc23)c(F)c1	–	–	5.7	–	–	–
COc1ccc(S[C@]2(C(=O)N3CCOCC3)CC(=O)N[C@@H]2c2ccc(OC)cc2)cc1	–	–	–	–	·	·
Cc1ccccc1NC(=O)c1sc(Cl)nc1C	–	–	–	–	–	–
COc1ccc(C2C(C(=O)N3CCOCC3)CCC(=O)N2c2ccc(OC)cc2)cc1 (stereo not drawn)	–	–	–	–	–	–
CCN(CC)C(=O)CSc1nnc(-c2ccc(C(C)(C)C)cc2)n1Cc1ccco1	–	–	–	–	·	·
Cc1ccc(Cc2c(-c3ccccc3)nc3cc(C)c(Br)c(C)n23)cc1	1.3	–	–	–	·	·
CCOC(=O)c1nc(S(C)(=O)=O)ncc1N1CCOCC1	–	–	–	–	–	–
NC(N)=NS(=O)(=O)c1ccc(N/C=C\C(=O)c2ccncc2)cc1	–	–	–	–	–	6.9
CC(=O)CC[C@H]1CC[C@]2(CCCN(S(=O)(=O)C3CCCCC3)C2)O1	–	–	–	–	·	·
COc1ccc(Cc2noc(=O)[nH]2)cc1	–	–	–	–	–	–
Cc1ccc2c(c1)N(CC(=O)NCCc1c[nH]c3ccccc13)C(=O)CO2	0.9	–	–	–	–	–
CC1CC1C(=O)N1CCC(Oc2cccnc2)CC1 (stereo not drawn)	–	–	–	–	·	·
SMILES	ssDAF12 agonist	DAX1 inh-1	hcDAF-12 act	hgDAF-12 ag	GAA850 FXN act	DAX1 inh-2
COc1cccc(NC(=S)N(CCCN2CCCC2)Cc2cccn2Cc2ccc(Cl)cc2)c1	·	·	·	·	–	4.4
CC1=NN(C(N)=S)C(=O)C1N=Nc1ccccc1 (stereo not drawn)	–	–	–	–	–	–
COc1cc(-c2nn3c(C4CCCCC4)nnc3s2)cc(OC)c1OC	–	–	–	–	–	–
Cc1cc(C)c(NC(=O)C2CCCN2C)c(C)c1 (stereo not drawn)	–	–	–	–	–	8.0
COn1c(-c2ccccc2)nc2ccc(Cl)cc21	–	–	–	12	–	–
COc1ccc(NC(=S)N/N=C/c2ccc(F)cc2)cc1OC	–	–	–	11.2	–	–
